Drawing on PubChem BioAssay, this text covers growth inhibition, inhibition and outcome for 19 molecules.

Values joined by “and” are separate entries in the source; they are usually repeats but may differ in a detail not shown here. Equal values may be shown once. A number with no mark means an inactive call. For some assays here: Results with a measured potency or affinity are listed apart. Active and inactive are the calls of the source. Unless noted, the rule behind the calls is not given here.

Broadly, the inhibition is the relative decrease from the control value, in per cent.

Test [1] can be described thus: antimalarial activity against Dd2 strain (AID 2302;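 active = growth inhibition above 50% at the single 2 µM test dose, taken to imply half-maximal potency below 2 µM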;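 note: 0% = DMSO untreated growth and 100% = chloroquine plus artemisinin killed control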). To be noted: P. falciparum Dd2 in RBCs, LDH growth readout, 72 h; at 2 µM; hits give high values.
Test [2] is described as follows: human hepatoma cell viability loss – ATP luminescence, cytotoxicity control for P. falciparum antimalarial project, primary screen (AID 2303;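 active = inhibition above 50%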;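 note: 0% = DMSO wells and 100% = digitonin-killed cells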). To be noted: HepG2 viability, 24-48 h, at 10 µM, hits give high values.
Test [3] concerns the target L-lactate dehydrogenase (Plasmodium falciparum (isolate CDC / Honduras)) (UniProt Q27743). Briefly: PfLDH activity inhibition – cell lysate, 3D7 strain, counter-screen for P. falciparum growth inhibition project (AID 2304).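 Note: 0% = vehicle and 100% = reference inhibitor.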 To be noted: P. falciparum 3D7 crude extract, LDH APAD/NBT absorbance; at 2 µM; hits give high values. On the technique in general: A counterscreen serves to expose hits that act by an unwanted route or on another target.

The nature of test [4]: inhibition of 3D7 malaria parasite growth – strain 3D7 (AID 2306).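 Note: 0% = DMSO wells and 100% = chloroquine plus artemisinin control wells.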 To be noted: P. falciparum 3D7 erythrocytic growth, LDH absorbance, 72 h; at 2 µM; hits give high values.
Test [5] deals with Calcium-dependent protein kinase 1 (Plasmodium falciparum (isolate 3D7)) (UniProt P62344). Description: PfCDPK1 kinase inhibitors, biochemical, TCAMS library (AID 1159585; cut-off not given, nearly all actives have IC50 up to about 0.98 µM;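 note: inhibitors leave more ATP so luminescence rises with inhibition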). To be noted: recombinant PfCDPK1, Kinase-Glo ATP depletion luminescence. (In general: In Kinase-Glo more light means more ATP remaining.)
Test [6] has as its target Plasmodium falciparum protein kinase 6 (PK6, PF3D7_1337100) (UniProt Q8IDW1). Briefly: PfPK6 kinase inhibitors, biochemical, TCAMS library (AID 1159586). The settings on record: recombinant PfPK6, Kinase-Glo ATP depletion luminescence.
Test [7] addresses Protein kinase 7 (PK7), Plasmodium falciparum 3D7 (PF3D7_0213400) (UniProt Q7YTF7). Briefly: inhibition of Plasmodium PK7 catalytic activity – biochemical, TCAMS antimalarial set, Kinase-Glo luminescence (AID 1159587). To be noted: recombinant PfPK7, Kinase-Glo ATP depletion luminescence.
In test [8] the target is Calcium-dependent protein kinase 4 (Plasmodium falciparum (isolate 3D7)) (UniProt Q8IBS5). Description: PfCDPK4 kinase inhibitors, biochemical, TCAMS library (AID 1159588; cut-off not given, nearly all actives have IC50 up to about 0.91 µM). The settings on record: recombinant PfCDPK4, Kinase-Glo ATP depletion luminescence.
Chain of Calcium-dependent protein kinase 4 (Plasmodium falciparum (isolate 3D7)) (Q8IBS5 whole entry, looked up): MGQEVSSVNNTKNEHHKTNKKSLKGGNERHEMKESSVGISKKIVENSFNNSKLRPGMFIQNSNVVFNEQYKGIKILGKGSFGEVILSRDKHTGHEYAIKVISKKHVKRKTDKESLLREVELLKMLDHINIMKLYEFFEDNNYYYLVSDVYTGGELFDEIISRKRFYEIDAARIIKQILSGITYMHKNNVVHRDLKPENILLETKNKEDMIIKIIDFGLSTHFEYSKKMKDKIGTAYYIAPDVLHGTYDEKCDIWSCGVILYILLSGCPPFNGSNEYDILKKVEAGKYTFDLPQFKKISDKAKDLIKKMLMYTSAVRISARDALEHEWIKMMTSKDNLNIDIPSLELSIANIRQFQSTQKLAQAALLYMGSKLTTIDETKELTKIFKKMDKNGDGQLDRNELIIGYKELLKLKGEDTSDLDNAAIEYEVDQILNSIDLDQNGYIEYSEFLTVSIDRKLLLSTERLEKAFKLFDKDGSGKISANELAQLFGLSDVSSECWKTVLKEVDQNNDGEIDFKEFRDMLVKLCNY

Chain of Calcium-dependent protein kinase 1 (Plasmodium falciparum (isolate 3D7)) (P62344 whole entry, looked up): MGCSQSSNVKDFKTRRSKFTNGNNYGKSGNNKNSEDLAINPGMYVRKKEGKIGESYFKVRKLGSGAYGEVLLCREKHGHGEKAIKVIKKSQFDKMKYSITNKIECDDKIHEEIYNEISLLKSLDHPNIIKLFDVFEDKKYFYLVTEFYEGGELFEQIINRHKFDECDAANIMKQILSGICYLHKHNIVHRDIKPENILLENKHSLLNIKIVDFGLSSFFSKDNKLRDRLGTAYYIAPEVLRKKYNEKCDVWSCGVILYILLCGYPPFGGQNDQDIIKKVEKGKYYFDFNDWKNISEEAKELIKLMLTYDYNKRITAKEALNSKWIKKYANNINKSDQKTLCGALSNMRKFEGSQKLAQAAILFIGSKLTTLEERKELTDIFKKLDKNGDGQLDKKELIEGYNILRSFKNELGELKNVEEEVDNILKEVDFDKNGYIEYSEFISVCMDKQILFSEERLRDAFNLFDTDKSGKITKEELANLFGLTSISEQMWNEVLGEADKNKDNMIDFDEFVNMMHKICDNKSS
Chain of Protein kinase 7 (PK7), Plasmodium falciparum 3D7 (PF3D7_0213400) (Q7YTF7 1-343): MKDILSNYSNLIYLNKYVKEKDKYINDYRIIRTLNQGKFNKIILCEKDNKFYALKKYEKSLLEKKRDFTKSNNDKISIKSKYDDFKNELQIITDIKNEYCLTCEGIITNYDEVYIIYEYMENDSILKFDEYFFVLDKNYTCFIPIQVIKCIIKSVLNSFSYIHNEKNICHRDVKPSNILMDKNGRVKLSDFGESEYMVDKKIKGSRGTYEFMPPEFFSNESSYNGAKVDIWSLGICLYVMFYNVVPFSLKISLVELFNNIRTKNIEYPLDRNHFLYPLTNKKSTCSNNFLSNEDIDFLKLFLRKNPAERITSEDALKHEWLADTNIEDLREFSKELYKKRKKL
Chain of L-lactate dehydrogenase (Plasmodium falciparum (isolate CDC / Honduras)) (Q27743 whole entry, looked up): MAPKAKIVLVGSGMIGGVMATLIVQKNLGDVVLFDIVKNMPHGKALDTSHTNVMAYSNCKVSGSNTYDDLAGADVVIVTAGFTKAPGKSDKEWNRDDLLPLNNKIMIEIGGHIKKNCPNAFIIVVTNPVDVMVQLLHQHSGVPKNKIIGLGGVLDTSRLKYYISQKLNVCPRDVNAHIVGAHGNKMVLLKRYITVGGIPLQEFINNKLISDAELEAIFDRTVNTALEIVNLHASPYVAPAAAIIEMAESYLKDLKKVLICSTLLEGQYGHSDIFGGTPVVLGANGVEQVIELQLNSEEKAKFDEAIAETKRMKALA
Chain of Plasmodium falciparum protein kinase 6 (PK6, PF3D7_1337100) (Q8IDW1 1-305): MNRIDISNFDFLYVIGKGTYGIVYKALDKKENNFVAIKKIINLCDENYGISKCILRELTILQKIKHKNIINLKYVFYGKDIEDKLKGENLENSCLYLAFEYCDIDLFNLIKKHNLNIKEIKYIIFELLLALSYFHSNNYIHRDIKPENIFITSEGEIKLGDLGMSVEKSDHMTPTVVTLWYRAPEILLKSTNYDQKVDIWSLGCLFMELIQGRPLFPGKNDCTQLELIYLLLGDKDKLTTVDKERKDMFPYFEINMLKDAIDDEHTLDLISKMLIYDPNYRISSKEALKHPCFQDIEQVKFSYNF

As to `O=C(Nc1ccccc1C(F)(F)F)NC1CCC(CN2CCC(c3c[nH]c4ccccc34)CC2)CC1` (configuration not stated), the growth inhibition was 12% and 42% in test [1]; 86% (active) and 96% (active) in test [4]. The inhibition was 34% and 46% in test [2]; -3% in test [3]. For the same molecule, the outcome in test [5], in test [6], in test [7] and in test [8] was inactive.
As for `CN1CC=C(c2csc3ccc(NC(=O)Nc4ccc(-c5ccncc5)c(Cl)c4)cc23)CC1`, the growth inhibition is 101% (active) in test [1] and 102% (active) in test [4]. The inhibition is 10% in test [2] and 6% in test [3]. Also, the result in test [5], in test [6], in test [7] and in test [8] was inactive.
In the case of `Cc1csc(-c2ccc3[nH]cc(C4=CCN(C)CC4)c3c2)n1`, the growth inhibition in test [1] was 78% (active); in test [4], 93% (active). For the same molecule, the inhibition was 10% in test [2] and -3% in test [3]. Further, the result in test [5], in test [6], in test [7] and in test [8] was inactive.
For the molecule `OC(CNCc1ccccc1OC(F)F)c1cccc(C(F)(F)F)c1` (configuration not stated), the figures for the growth inhibition in test [1] and in test [4] were 52% (active) and 97% (active), respectively. Further, the inhibition in test [2] is 2%; in test [3], -2%. The result in test [5], in test [6], in test [7] and in test [8] was inactive.
Regarding `CCCCCCCc1cc(=O)c2ccccc2[nH]1`, the growth inhibition in test [1] is 94% (active); in test [4] it was 96% (active). In addition, the inhibition in test [2] was 5%; in test [3], 1%. Moreover, the result in test [5], in test [6], in test [7] and in test [8] was inactive.
With `Oc1ccc(CN2CCN(CCOC(c3ccc(F)cc3)c3ccc(F)cc3)CC2)cc1Cl`, the results for the growth inhibition in test [1] and in test [4] were 87% (active) and 96% (active), respectively. For the same molecule, the inhibition in test [2] was 19%; in test [3], -4%. The outcome in test [5], in test [6], in test [7] and in test [8] was inactive.
In the case of `O=C(NC1CCC(CN2CCC(c3c[nH]c4ccccc34)CC2)CC1)c1cc(-c2ccccc2Cl)n(-c2cccc(Cl)c2)n1` (configuration not stated), the figures for the growth inhibition in test [1] and in test [4] were 24% and 95% (active), respectively. Moreover, the results for the inhibition in test [2] and in test [3] were 58% (active) and 4%, respectively. For the same molecule, the result in test [5], in test [6], in test [7] and in test [8] was inactive.
With `CC[C@H]1CN2CC[C@H]1C[C@H]2[C@H](O)c1cc(N2CCCC2)nc2ccc(OC)cc12`, the growth inhibition in test [1] was 100% (active); in test [4], 98% (active). For the same molecule, the inhibition in test [2] was -13%; in test [3], 6%. For the same molecule, the result in test [5], in test [6], in test [7] and in test [8] was inactive.
Turning to `COCCNCc1cccc(-c2ccc(CN(C(=O)Nc3ccccc3)C3CCN(Cc4ccccc4)CC3)cc2)c1`, the results for the growth inhibition in test [1] and in test [4] were 45% and 101% (active), respectively. Besides, the inhibition was 25% in test [2] and -4% in test [3]. Moreover, the outcome in test [5], in test [6], in test [7] and in test [8] was inactive.
As to `CC(=O)Nc1ccc(OCCN(CC(F)(F)F)c2ccc(C#N)cc2C(F)(F)F)cc1`, the growth inhibition is 83% (active) in test [1] and 81% (active) in test [4]. Also, the inhibition in test [2] is -1%; in test [3] it was 1%. Further, the outcome in test [5], in test [6], in test [7] and in test [8] was inactive.
Consider `OC1(CNCc2ccccc2)CCN(CCc2c[nH]c3ccc(F)cc23)CC1`, for which the growth inhibition in test [1] was 4%; in test [4], 100% (active). For the same molecule, the values for the inhibition in test [2] and in test [3] were 39% and -2%, respectively. The result in test [5], in test [6], in test [7] and in test [8] was inactive.
As to `COC(=O)c1ccc(CC(C)NCC(O)c2cccc(C(F)(F)F)c2)c(Cl)c1` (configuration not stated), the growth inhibition in test [1] is 98% (active); in test [4], 99% (active). Further, the inhibition was -10% in test [2] and 1% in test [3]. For the same molecule, the outcome in test [5], in test [6], in test [7] and in test [8] was inactive.
Consider `O=C(/C=C/c1cc(F)c(F)cc1F)N1CCC(CN2CCC(c3c[nH]c4ccccc34)CC2)CC1`, for which the growth inhibition in test [1] was 3%; in test [4], 93% (active). The values for the inhibition in test [2] and in test [3] were 26% and 1%, respectively. Moreover, the outcome in test [5], in test [6], in test [7] and in test [8] was inactive.
Consider `COC(=O)c1ccc(C[C@@H](C)NC[C@H](O)c2cccc(OCc3ccccc3)c2)cc1`, for which the values for the growth inhibition in test [1] and in test [4] were 37% and 86% (active), respectively. In addition, the inhibition in test [2] is 11%; in test [3] it was 1%. For the same molecule, the result in test [5], in test [6], in test [7] and in test [8] was inactive.
Regarding `CCCc1ccc2c(c1O)CCC(N(CCC)CCC)C2` (configuration not stated), the results for the growth inhibition in test [1] and in test [4] were 23% and 90% (active), respectively. For the same molecule, the inhibition in test [2] was -3%; in test [3], 3%. The result in test [5], in test [6], in test [7] and in test [8] was inactive.
In the case of `CC[C@H]1CN2CC[C@@H]1C[C@H]2[C@H](O)c1cc(N2CCC(N3CCCCC3)CC2)nc2ccc(OC)cc12`, the figures for the growth inhibition in test [1] and in test [4] were 77% (active) and 99% (active), respectively. In addition, the inhibition in test [2] was 0%; in test [3] it was 3%. The result in test [5], in test [6], in test [7] and in test [8] was inactive.
Consider `Cc1cc(NC(=O)[C@H](CC(C)C)Nc2ccc(C#N)c3ccccc23)ccc1F`, for which the growth inhibition in test [1] was 88% (active); in test [4], 95% (active). The inhibition in test [2] is 35%; in test [3], 3%. For the same molecule, the outcome in test [5], in test [6], in test [7] and in test [8] was inactive.
On to `COc1ccc(CC(C)NCC(O)c2ccc(Cl)c(Cl)c2)cc1` (configuration not stated), for which the growth inhibition in test [1] was 96% (active); in test [4], 98% (active). Besides, the results for the inhibition in test [2] and in test [3] were 0% and 6%, respectively. The result in test [5], in test [6], in test [7] and in test [8] was inactive.
Regarding `O=C(NCc1ccccc1)c1nn(CCCN2CCC3(CC2)C(=O)NCN3c2ccccc2)cc1-c1ccc(Cl)c(Cl)c1`, the growth inhibition in test [1] was 21%; in test [4], 88% (active). The inhibition in test [2] was 6%; in test [3] it was -5%. Also, the outcome in test [5], in test [6], in test [7] and in test [8] was inactive.
